Reference: PubChem BioAssay AID2315 (National Center for Advancing Translational Sciences (NCATS), 2010)
The campaign covered roughly 290,000 compounds. About 27,000 (9.3%) were called active. Many of the other results were omitted from the sample, so actives are more common in it than they were. Values without a mark were called inactive. Rule as the data show it: active = inhibition mostly above about 28% (no sharp cut-off); inactive = mostly below about 43%.

Assay: A qHTS for Small Molecule Inhibitors of Shiga Toxin; as to inhibition: 0% is about no effect
Conditions: Vero cells, Shiga toxin protein synthesis inhibition reporter; at 38.7 µM, stronger effect = higher value
Molecule `C=CCNC(=O)COc1coc(CN2CCN(Cc3ccccc3)CC2)cc1=O` has an inhibition of -1.93%. `COc1ccc(OCC(=O)NNC(=O)c2cccc(C)c2)cc1` showed an inhibition of -7.72%. With `COc1cc(CCC(=O)N2CCN(c3ccccc3Cl)CC2)cc(OC)c1OC` the inhibition was -6.24%. In the case of `Cc1cccc(NC(=O)c2ccc3nsnc3c2)c1C`, the inhibition is reported as 80% (active). With `CCO[C@@H]1OC(C(=O)NCc2nc3ccccc3[nH]2)=C[C@H](C2CCCCC2)[C@H]1CCCO` the inhibition was -8.66%. `CSc1ccc(/C=N\NC(=O)COc2ccc(Cl)cc2Br)cc1` gave an inhibition of 59.9%. `COc1ccc(C)cc1NC(=S)N1CCOCC1` gave an inhibition of -10.3%. In the case of `COc1ccccc1-c1c(C)nn2c(C)c(C(C)=O)cnc12`, the inhibition is reported as 3.88%. In the case of `Cc1nc(-c2ccc(Cl)cc2)sc1C(=O)CBr`, the inhibition is reported as 52.5% (active). For `Clc1ccc(N/N=C/c2cccs2)nn1`, the inhibition was 122% (active). `O=C(CSc1nnnn1-c1ccc2c(c1)CCC2)Nc1ccc2c(c1)OCCO2` showed an inhibition of 33.4%. In the case of `O=C(Cc1cccs1)N1CCCC(c2nc(-c3ccc(S(=O)(=O)N4CCCC4)cc3)no2)C1` (centres undefined), the inhibition is reported as -10.3%. For `CCN1C(=O)/C(=C2\SC(N3CCCCC3)=NC2=O)c2ccccc21`, the inhibition was 52.1% (active). In the case of `COc1ccc2c(c1)cc1n2CCN=C1NN`, the inhibition is reported as 170% (active). Work on `Cc1c(C(=O)NCCN(C)C)oc2ccc(S(=O)(=O)N3CCCC3)cc12` yielded an inhibition of -2.78%. `COC(=O)C(C)Oc1ccc2c(c1)O/C(=C\c1cccc(Br)c1)C2=O` (centres undefined) gave an inhibition of -4.67%. `Nc1nonc1-n1nnc(C(=O)N/N=C/C2CCCCC2)c1-c1ccccc1` gave an inhibition of -3.16%. Work on `Cc1ccc(NS(=O)(=O)c2ccc(-c3ccc(=O)[nH]n3)o2)c(C)c1` yielded an inhibition of -12.5%. For `Cc1cc(-c2ccc(C)c(S(=O)(=O)Nc3ccc(S(N)(=O)=O)cc3)c2)on1`, the inhibition was 29.3%. For `COc1cccc(OCC(=O)Nc2ccccc2C(N)=O)c1`, the inhibition was 75.1% (active). In the case of `Cc1ccc(S(=O)(=O)NCC(=O)N2CCOCCOCCOCCOCC2)cc1`, the inhibition is reported as -2.1%. For `CCC(C)c1ccc(NC(=S)N2CCCC2)cc1` (centres undefined), the inhibition was 68% (active). With `NS(=O)(=O)c1ccc(CCNC(=O)CNC(=O)Cc2ccccc2)cc1` the inhibition was -4.55%. `CCN(CC)CCn1c(/N=C/c2cc(Br)ccc2O)nc2ccccc21` gave an inhibition of 26.3%. In the case of `COc1ccc(C(=O)NCCc2ccc(S(N)(=O)=O)cc2)cc1OC`, the inhibition is reported as 21%. With `CN(Cc1ccccc1)S(=O)(=O)c1nnc(NC(=O)c2ccccc2F)s1` the inhibition was -6.12%. `C=CCNC(=O)c1csc(-c2ccccc2)n1` gave an inhibition of 11.1%. Work on `Cc1cc(C(F)(F)F)n2ncc(-c3ccccc3)c2n1` yielded an inhibition of -2.7%. Work on `Cc1ccc(C(=O)NC2CCN(C(=O)Nc3ccccc3Cl)CC2)cc1` yielded an inhibition of -5.62%. In the case of `O=C(NCc1ccccc1Cl)C1CCCO1` (centres undefined), the inhibition is reported as 19.8%. In the case of `Cc1cccc(C)c1NC(=O)CS(=O)CC(=O)N1CCN(c2ccccc2)CC1` (centres undefined), the inhibition is reported as -9.06%. For `C[C@@H]1CC[C@@]2(OC1)O[C@H]1C[C@H]3[C@@H]4CC=C5C[C@@H](O)[C@H](O)C[C@]5(C)C4CC[C@]3(C)[C@H]1[C@@H]2C` (some centres undefined), the inhibition was -6.76%. `COC(=O)c1cc(S(=O)(=O)N2CCN(c3cc(C)ccc3C)CC2)c[nH]1` gave an inhibition of -9.79%. In the case of `CCN(CC)S(=O)(=O)c1ccc(Cl)c(C(=O)NCCN2CCOCC2)c1`, the inhibition is reported as -6.97%. Work on `Cc1c(C)c2ccc(OCC(=O)N3CCN(c4cccc(Cl)c4)CC3)cc2oc1=O` yielded an inhibition of -20.7%. With `Cc1ccc(C)c(NC(=S)NNC(=O)c2csc(C)c2)c1` the inhibition was 22.3% (active). In the case of `O=C(Nc1nc(-c2ccc(-c3ccccc3)cc2)cs1)c1cnccn1`, the inhibition is reported as 34.8% (active). For `Cc1ccc(-n2cc(CN(C)Cc3nccn3C)c(-c3cccc(C)c3)n2)cc1`, the inhibition was -6.37%. For `CCn1nnnc1SCC(=O)c1ccc(C)cc1C`, the inhibition was 77.4% (active). Molecule `CCCCN1Cc2c(nc3cc(-c4ccccc4)[nH]n3c2=O)C1=O` has an inhibition of 2.49%. Work on `CCCOC(=O)Cc1c(O)c2ccccc2[nH]c1=O` yielded an inhibition of 2.32%. In the case of `CCOC(=O)C1C/C(=C\C(C)=O)c2cccc(C(F)(F)F)c2O1` (centres undefined), the inhibition is reported as “inactive”. In the case of `COC(=O)Cc1cnc(NC(=O)CSc2nc(C(C)C)cc(=O)[nH]2)s1`, the inhibition is reported as -7.11%. In the case of `O=C(O)c1ccccc1C(=O)NC1=NN(c2ccccc2)CC1`, the inhibition is reported as 3.05%. `O=C(Nc1cccc2cccnc12)C(F)(F)F` gave an inhibition of -8.11%. `CCOc1ccc(S(=O)(=O)N2CCCC(C(=O)N3CCC(C(N)=O)CC3)C2)cc1Cl` (centres undefined) showed an inhibition of 15.1%. With `CC(=O)Nc1ccccc1C(=O)OCC(=O)c1cccc2ccccc12` the inhibition was -4.88%. Molecule `Cc1ccc(OCC(=O)Nc2ccc3oc(=O)ccc3c2)cc1C` has an inhibition of -5.7%. For `c1ccc2c(CSCc3nc4ccccc4[nH]3)cccc2c1`, the inhibition was 42.3%.
